Holding throughout (test): DAPPL (digital affinity profiling via proximity ligation, sequencing); 10 mM Tris-HCl pH 7.5, 50 mM NaCl, 1 mM DTT, 4% glycerol, room temperature, 30 min; GST-TFs on glutathione beads, 16-mer random dsDNA library, 0.1% formaldehyde crosslink after washing; high values mean tight binding
In one experiment the target is T1, FEV (Homo sapiens, UniProt Q99581 1-238).
T1 sequence: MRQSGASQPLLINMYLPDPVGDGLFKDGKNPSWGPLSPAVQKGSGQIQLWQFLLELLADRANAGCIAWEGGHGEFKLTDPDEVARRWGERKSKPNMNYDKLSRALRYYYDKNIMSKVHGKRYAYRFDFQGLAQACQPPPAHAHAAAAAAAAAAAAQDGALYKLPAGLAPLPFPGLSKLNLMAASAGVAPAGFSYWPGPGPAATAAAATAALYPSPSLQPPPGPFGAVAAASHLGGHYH
The conditions noted are these: protein: recombinant; tags: N-terminal GST; dsDNA, one strand shown. In a few lines:
(§1)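 Binding signal is given per hexamer as its read frequency for a factor divided by its frequency in the tag-only sample. GST-fused human transcription factors were expressed in yeast, captured on glutathione beads, barcoded with DNA and pooled with that sample, then incubated with 200 nmole of a 16-mer random double-stranded DNA library in Tris/NaCl/DTT/glycerol buffer for 30 min at room temperature. The pools were then washed, crosslinked, proximity-ligated, amplified by PCR and sequenced on an Illumina NextSeq500.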

Another experiment has as its target ETV5 (Homo sapiens, UniProt P41161 1-510). As to conditions: protein: recombinant; tags: N-terminal GST; dsDNA, one strand shown. In a few lines: as §1
The next experiment has as its target HSF1 (Homo sapiens, UniProt Q00613 1-529). The conditions noted are these: protein: recombinant; tags: N-terminal GST; chain copies: 3; dsDNA, one strand shown. The procedure, abridged: as §1
In a further experiment the target is T2, SPIC (Homo sapiens, UniProt Q8N5J4 1-248).
T2 sequence: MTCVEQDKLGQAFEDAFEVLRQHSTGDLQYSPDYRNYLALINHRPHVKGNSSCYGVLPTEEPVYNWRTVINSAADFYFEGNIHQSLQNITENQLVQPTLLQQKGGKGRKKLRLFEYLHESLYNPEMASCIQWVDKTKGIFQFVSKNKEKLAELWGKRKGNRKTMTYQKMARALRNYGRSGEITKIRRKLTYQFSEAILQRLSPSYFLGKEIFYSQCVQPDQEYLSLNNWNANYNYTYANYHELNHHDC
The conditions noted are these: protein: recombinant; tags: N-terminal GST; dsDNA, one strand shown. The procedure, abridged: as §1

Another experiment concerns the target ELF4 (Homo sapiens, UniProt Q99607 1-663). The conditions noted are these: protein: recombinant; tags: N-terminal GST; dsDNA, one strand shown. In a few lines:
as §1

The next experiment addresses T3, ELK4 (Homo sapiens, UniProt P28324-2 1-405).
T3 sequence: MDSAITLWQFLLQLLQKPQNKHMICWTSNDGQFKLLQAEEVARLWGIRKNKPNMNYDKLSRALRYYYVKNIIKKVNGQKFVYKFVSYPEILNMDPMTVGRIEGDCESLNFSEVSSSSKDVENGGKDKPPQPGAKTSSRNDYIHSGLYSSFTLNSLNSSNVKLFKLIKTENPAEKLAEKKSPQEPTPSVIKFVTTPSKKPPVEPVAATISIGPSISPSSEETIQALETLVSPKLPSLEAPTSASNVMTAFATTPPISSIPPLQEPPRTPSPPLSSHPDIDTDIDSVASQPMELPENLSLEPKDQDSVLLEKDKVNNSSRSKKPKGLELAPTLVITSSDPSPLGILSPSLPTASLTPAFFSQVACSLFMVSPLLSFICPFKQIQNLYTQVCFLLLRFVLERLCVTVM
As to conditions: protein: recombinant; tags: N-terminal GST; dsDNA, one strand shown. In a few lines:
as §1

A further experiment concerns the target T4, ETV2 (Homo sapiens, UniProt O00321 1-342).
T4 sequence: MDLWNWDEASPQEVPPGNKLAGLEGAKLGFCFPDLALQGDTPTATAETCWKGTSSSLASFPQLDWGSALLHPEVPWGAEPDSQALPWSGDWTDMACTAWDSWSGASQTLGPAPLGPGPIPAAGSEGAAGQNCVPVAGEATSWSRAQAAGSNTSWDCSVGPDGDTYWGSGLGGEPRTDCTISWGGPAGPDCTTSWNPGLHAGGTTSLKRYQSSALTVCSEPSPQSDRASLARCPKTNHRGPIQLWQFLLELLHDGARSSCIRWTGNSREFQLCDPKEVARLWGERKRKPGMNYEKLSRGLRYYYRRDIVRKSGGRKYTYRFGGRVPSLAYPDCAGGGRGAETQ
The conditions noted are these: protein: recombinant; tags: N-terminal GST; dsDNA, one strand shown. The procedure, abridged:
as §1

The target of a further experiment is T5, ELF3 (Homo sapiens, UniProt P78545 1-371).
T5 sequence: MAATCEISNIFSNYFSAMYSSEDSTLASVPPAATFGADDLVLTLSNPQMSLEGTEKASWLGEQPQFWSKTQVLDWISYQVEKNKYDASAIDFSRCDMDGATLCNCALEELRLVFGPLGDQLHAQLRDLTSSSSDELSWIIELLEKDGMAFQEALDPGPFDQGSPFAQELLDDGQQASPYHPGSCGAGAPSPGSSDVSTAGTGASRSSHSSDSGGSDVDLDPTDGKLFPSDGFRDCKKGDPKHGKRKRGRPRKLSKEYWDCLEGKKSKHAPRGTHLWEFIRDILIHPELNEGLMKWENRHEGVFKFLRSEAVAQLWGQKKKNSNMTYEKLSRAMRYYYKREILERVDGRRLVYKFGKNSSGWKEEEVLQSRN
The conditions noted are these: protein: recombinant; tags: N-terminal GST; dsDNA, one strand shown. The procedure, abridged:
as §1

A further experiment has as its target CRX (Homo sapiens, UniProt O43186 1-299). The conditions noted are these: protein: recombinant; tags: N-terminal GST; dsDNA, one strand shown. The procedure, abridged: as §1
A further experiment concerns the target ETV1 (Homo sapiens, UniProt P50549 1-477). As to conditions: protein: recombinant; tags: N-terminal GST; dsDNA, one strand shown. The procedure, abridged: as §1
The target in another experiment is T6, ERF (Homo sapiens, UniProt P50548 1-548).
T6 sequence: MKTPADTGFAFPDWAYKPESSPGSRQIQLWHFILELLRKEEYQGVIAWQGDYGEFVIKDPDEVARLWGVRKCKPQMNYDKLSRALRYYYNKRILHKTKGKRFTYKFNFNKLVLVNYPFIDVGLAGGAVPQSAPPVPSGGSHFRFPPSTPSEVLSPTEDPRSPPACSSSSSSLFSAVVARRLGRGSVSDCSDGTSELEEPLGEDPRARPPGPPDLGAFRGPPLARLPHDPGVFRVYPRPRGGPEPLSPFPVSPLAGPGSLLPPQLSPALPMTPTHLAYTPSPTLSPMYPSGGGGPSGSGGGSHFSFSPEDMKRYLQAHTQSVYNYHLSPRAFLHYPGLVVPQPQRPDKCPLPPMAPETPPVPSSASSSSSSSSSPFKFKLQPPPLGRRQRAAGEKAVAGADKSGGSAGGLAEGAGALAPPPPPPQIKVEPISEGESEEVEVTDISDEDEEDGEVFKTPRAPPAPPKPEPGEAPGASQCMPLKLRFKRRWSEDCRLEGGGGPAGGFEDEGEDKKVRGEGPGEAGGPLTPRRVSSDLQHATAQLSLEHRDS
The conditions noted are these: protein: recombinant; tags: N-terminal GST; dsDNA, one strand shown. In a few lines:
as §1

A further experiment deals with T7, ETV3L (Homo sapiens, UniProt Q6ZN32 1-361).
T7 sequence: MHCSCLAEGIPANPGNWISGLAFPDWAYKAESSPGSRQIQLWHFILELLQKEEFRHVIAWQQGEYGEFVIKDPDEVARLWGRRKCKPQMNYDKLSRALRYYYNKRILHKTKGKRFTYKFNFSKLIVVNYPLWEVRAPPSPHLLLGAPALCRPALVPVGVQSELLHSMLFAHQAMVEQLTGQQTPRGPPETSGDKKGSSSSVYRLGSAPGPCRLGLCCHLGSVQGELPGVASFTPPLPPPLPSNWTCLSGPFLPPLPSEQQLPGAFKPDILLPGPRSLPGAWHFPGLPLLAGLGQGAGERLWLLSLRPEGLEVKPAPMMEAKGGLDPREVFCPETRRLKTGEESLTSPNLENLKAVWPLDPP
The conditions noted are these: protein: recombinant; tags: N-terminal GST; dsDNA, one strand shown. In a few lines: as §1

The target in the next experiment is T8, ETS2 (Homo sapiens, UniProt P15036 1-469).
T8 sequence: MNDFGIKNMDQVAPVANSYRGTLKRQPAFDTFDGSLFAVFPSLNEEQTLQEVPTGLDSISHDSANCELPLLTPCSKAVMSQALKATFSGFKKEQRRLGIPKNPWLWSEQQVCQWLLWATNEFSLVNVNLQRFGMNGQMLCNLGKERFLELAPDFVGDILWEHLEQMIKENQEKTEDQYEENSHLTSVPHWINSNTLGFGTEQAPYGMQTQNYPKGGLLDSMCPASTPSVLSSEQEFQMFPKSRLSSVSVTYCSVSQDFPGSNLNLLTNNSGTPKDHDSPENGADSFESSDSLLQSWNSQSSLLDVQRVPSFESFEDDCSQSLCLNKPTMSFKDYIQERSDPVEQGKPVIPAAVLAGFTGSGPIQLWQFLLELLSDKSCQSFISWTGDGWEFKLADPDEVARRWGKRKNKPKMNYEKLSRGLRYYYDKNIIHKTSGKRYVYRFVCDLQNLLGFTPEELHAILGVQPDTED
The conditions noted are these: protein: recombinant; tags: N-terminal GST; dsDNA, one strand shown. In a few lines: as §1

Another experiment addresses T9, SPDEF (Homo sapiens, UniProt O95238 1-335).
T9 sequence: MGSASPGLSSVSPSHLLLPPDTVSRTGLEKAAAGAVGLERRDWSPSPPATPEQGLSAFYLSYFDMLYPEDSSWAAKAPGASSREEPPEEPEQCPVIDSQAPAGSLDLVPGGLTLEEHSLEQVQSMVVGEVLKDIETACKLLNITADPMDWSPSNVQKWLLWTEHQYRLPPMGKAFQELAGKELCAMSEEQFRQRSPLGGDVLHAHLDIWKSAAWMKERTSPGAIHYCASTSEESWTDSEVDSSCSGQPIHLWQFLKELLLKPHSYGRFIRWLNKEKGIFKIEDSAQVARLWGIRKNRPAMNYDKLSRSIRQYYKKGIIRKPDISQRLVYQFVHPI
As to conditions: protein: recombinant; tags: N-terminal GST; dsDNA, one strand shown. The procedure, abridged:
as §1

The target of a further experiment is T10, ETV7 (Homo sapiens, UniProt Q9Y603 1-341).
T10 sequence: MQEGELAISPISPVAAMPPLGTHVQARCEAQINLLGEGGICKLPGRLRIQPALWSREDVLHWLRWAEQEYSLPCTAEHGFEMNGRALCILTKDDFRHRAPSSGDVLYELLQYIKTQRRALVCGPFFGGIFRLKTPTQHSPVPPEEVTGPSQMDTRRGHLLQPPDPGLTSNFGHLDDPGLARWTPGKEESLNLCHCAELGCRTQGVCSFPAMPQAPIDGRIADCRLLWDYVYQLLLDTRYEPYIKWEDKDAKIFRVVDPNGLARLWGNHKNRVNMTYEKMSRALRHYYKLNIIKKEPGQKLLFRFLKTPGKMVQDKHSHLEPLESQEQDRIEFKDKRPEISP
The conditions noted are these: protein: recombinant; tags: N-terminal GST; dsDNA, one strand shown. The procedure, abridged:
as §1

In another experiment the target is T11, ELF5 (Homo sapiens, UniProt Q9UKW6-2 1-255).
T11 sequence: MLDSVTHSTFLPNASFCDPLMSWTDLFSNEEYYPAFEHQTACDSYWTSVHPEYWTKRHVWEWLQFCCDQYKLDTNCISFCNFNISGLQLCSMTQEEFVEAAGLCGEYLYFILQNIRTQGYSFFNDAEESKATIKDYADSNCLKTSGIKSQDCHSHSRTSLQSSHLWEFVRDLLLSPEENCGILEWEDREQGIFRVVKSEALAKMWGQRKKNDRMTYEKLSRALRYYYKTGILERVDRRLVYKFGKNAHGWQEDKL
The conditions noted are these: protein: recombinant; tags: N-terminal GST; dsDNA, one strand shown. The procedure, abridged:
as §1

The target of the next experiment is T12, ETV3 (Homo sapiens, UniProt P41162-2 1-143).
T12 sequence: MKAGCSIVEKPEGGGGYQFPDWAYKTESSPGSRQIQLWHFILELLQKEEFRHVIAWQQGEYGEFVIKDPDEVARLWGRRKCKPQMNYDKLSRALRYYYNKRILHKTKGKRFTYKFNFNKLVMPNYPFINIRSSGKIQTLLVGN
As to conditions: protein: recombinant; tags: N-terminal GST; dsDNA, one strand shown. The procedure, abridged: as §1

In the next experiment the target is ETV6 (Homo sapiens, UniProt P41212 1-452). As to conditions: protein: recombinant; tags: N-terminal GST; dsDNA, one strand shown. In a few lines: as §1
ETV6, sequence (P41212 whole entry): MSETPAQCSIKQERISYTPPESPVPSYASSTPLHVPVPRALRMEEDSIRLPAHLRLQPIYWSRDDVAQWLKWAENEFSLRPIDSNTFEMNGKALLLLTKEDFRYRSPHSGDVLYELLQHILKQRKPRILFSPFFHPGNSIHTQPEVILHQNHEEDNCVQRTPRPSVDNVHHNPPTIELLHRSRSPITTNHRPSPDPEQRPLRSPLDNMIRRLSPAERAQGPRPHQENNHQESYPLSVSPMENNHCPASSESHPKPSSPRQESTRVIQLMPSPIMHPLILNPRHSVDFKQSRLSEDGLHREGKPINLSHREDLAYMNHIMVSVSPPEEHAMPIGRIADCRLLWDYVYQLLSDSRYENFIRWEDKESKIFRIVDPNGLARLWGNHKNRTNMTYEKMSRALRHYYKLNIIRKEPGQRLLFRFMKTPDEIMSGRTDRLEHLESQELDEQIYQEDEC

HSF1, sequence (Q00613 whole entry): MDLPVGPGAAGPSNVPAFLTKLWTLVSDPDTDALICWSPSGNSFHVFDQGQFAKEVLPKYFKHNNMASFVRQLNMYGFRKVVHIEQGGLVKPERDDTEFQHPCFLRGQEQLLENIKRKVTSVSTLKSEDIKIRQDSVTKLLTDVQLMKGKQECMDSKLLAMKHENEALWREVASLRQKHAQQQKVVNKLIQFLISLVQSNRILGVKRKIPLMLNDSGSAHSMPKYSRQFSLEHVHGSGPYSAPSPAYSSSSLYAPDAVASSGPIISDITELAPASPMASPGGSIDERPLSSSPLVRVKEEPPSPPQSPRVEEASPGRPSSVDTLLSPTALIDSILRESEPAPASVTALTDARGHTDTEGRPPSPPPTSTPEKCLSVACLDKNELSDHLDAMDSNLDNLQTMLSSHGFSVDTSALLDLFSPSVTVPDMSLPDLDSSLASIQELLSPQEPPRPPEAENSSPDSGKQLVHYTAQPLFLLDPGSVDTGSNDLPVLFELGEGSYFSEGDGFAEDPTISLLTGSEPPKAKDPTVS
ETV5, sequence (P41161 whole entry): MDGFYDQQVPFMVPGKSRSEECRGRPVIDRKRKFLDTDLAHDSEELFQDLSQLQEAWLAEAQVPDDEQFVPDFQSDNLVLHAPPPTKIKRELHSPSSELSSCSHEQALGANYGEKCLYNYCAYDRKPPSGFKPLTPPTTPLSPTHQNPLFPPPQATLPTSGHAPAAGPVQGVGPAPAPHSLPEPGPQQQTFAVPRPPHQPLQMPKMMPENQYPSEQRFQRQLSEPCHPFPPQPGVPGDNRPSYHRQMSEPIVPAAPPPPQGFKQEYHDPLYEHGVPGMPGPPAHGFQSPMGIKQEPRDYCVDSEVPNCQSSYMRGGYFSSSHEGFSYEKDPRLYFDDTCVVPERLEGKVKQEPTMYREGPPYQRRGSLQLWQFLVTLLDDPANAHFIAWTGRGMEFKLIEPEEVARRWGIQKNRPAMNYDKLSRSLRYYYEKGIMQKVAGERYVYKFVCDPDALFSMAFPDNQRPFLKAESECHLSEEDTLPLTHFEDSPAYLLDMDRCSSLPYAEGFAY
CRX, sequence (O43186 whole entry): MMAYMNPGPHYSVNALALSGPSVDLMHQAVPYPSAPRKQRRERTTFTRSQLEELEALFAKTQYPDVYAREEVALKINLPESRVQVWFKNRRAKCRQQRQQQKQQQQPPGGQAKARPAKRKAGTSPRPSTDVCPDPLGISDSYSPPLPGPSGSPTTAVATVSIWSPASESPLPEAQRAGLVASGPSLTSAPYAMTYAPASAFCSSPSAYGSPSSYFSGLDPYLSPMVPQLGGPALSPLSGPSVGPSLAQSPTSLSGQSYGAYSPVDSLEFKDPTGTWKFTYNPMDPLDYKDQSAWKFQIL
ETV1, sequence (P50549 whole entry): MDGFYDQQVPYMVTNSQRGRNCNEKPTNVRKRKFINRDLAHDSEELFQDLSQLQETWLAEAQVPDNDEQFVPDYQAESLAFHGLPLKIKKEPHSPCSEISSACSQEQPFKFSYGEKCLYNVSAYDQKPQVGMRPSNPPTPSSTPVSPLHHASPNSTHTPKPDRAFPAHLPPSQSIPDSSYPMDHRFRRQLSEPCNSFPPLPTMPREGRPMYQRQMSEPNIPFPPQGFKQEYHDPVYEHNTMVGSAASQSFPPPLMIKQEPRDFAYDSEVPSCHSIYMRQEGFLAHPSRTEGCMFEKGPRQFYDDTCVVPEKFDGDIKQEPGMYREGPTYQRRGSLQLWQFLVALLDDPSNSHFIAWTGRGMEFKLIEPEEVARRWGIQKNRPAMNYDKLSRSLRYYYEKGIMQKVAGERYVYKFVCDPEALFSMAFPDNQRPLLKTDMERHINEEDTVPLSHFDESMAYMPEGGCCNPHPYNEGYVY
ELF4, sequence (Q99607 whole entry): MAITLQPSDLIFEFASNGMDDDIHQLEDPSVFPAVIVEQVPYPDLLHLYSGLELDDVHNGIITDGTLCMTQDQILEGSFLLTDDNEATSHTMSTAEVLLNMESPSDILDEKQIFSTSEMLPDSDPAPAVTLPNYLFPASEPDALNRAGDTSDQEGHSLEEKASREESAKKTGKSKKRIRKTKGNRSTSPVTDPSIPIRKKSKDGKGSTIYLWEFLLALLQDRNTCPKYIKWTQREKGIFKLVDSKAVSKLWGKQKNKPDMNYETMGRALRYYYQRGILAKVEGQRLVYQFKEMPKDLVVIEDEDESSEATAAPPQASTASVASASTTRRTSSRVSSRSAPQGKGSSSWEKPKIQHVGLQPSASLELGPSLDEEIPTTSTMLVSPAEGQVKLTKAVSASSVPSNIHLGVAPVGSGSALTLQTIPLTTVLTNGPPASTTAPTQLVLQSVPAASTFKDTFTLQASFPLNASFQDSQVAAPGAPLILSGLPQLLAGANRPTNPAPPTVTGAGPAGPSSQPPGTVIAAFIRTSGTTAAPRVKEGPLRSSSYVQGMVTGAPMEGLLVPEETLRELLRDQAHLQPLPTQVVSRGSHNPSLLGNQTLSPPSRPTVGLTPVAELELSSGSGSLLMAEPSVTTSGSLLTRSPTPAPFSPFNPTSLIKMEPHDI

As for TGACCG, the binding signal is 1.66 fold enrichment (6-mer frequency, TF over GST control) in the experiment with FEV; 1.33 fold enrichment (6-mer frequency, TF over GST control) with ETV5; 1.17 fold enrichment (6-mer frequency, TF over GST control) with HSF1; 1.68 fold enrichment (6-mer frequency, TF over GST control) with SPIC; 1.47 fold enrichment (6-mer frequency, TF over GST control) in the experiment with ELF4; 1.4 fold enrichment (6-mer frequency, TF over GST control) with ELK4. Moreover, the binding signal with ETV2 was 1.52 fold enrichment (6-mer frequency, TF over GST control); with ELF3, 1.66 fold enrichment (6-mer frequency, TF over GST control); with CRX, 1.1 fold enrichment (6-mer frequency, TF over GST control); with ETV1, 1.56 fold enrichment (6-mer frequency, TF over GST control); in the experiment with ERF it was 1.41 fold enrichment (6-mer frequency, TF over GST control); in the experiment with ETV3L, 1.41 fold enrichment (6-mer frequency, TF over GST control). For the same sequence, the binding signal with ETS2 is 1.55 fold enrichment (6-mer frequency, TF over GST control); with SPDEF, 1.44 fold enrichment (6-mer frequency, TF over GST control); with ETV7 it was 1.49 fold enrichment (6-mer frequency, TF over GST control); with ELF5, 1.4 fold enrichment (6-mer frequency, TF over GST control); in the experiment with ETV3, 1.53 fold enrichment (6-mer frequency, TF over GST control); in the experiment with ETV6, 1.36 fold enrichment (6-mer frequency, TF over GST control).
